These results are taken from the supplement of paper PMC10646978.

± gives the standard deviation.

For the assay, the system named is RAW-Dual (murine macrophage reporter line). The experiment in a line: NF-kB reporter (SEAP) activity fold change vs agonist alone; higher = enhanced NF-kB activity. The conditions noted are these: modulator concentration 10 µM; agonist: CpG ODN 1826 0.5 ug/mL. A digest of the protocol: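 RAW-Dual murine macrophage reporter cells were plated at 50 000 per well in 384-well plates, pin-transferred compound to 10 μM final, and pre-incubated for 1 hour at 37 °C before a PRR agonist was added and the cells incubated overnight. NF-κB activity was read from supernatant SEAP with QUANTI-Blue at 620 nm absorbance, and IRF activity from Lucia luciferase with QUANTI-Luc by luminescence. Each signal was expressed as fold change by dividing by the mean agonist-only control on the same plate. Two replicate plates were averaged, with errors obtained by propagation.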
`COC12CC(COC(=O)c3cncc(Br)c3)CN(C)C1Cc1cn(C)c3cccc2c13` (centres undefined): the NF-kB reporter worked out at 1.02 ± 0.11.

For `CCOC(=O)c1ccccc1-c1ccc(C=C2C(=O)NC(=O)N(c3ccccc3C)C2=O)o1`, the NF-kB reporter turned out to be 0.727 ± 0.082. To `c1cc2c(cc1C1OCC3C(c4ccc5c(c4)OCO5)OCC13)OCO2` (centres undefined) belongs 0.745 ± 0.22; to `CCN(CC)CCNC(=O)C(O)(c1ccccc1)c1ccccc1`, 0.873 ± 0.071; to `COc1cc2c(cc1OC)C1CC(=O)C(CC(C)C)CN1CC2` (centres undefined), 1.09 ± 0.093. Regarding `O=C1CCC(=O)N1C1CC2CCC(C1)N2C(=O)Cc1cccc2ccccc12` (centres undefined), the NF-kB reporter is 0.977 ± 0.049. To `CCOc1cc(C=C2C(=O)NC(=O)NC2=O)ccc1OCc1c(Cl)cccc1Cl` belongs 1.06 ± 0.091; to `CCC1(O)C(=O)OCc2c1cc1n(c2=O)Cc2cc3ccccc3nc2-1` (centres undefined), 0.948 ± 0.074. Take `CCC1(c2cccc(O)c2)CCCCN(C)C1.Cl` (centres undefined): the NF-kB reporter turned out to be 0.894 ± 0.13. Take `CC(C)c1ccc2c(c1O)CCC1C3=C(CCC21C)C(=O)OC3` (centres undefined): the NF-kB reporter was 0.921 ± 0.072. `COc1cc(OC)c(OC)cc1C=O`: the NF-kB reporter came to 1.08 ± 0.3. Turning to `COc1ccc(CCNCc2ccc3ccccc3c2)cc1OC`, the NF-kB reporter was determined as 0.42 ± 0.095. For the molecule `COC(=O)COc1ccc(C=C2C(=O)NC(=S)N(c3cccc(Cl)c3Cl)C2=O)cc1OC`, the NF-kB reporter worked out at 0.959 ± 0.09.

`CC(C)N(CCC(C(N)=O)(c1ccccc1)c1ccccn1)C(C)C` (centres undefined): the NF-kB reporter was found to be 0.86 ± 0.23.

On to `COc1ccc(CNCCc2c[nH]c3ccccc23)c(OC)c1C`, for which the NF-kB reporter was 0.258 ± 0.021. As for `CCOC(=O)Nc1ccc(NCc2ccc(F)cc2)cc1N`, the NF-kB reporter amounted to 0.882 ± 0.039. For `O=Cc1cn(Cc2cccc3ccccc23)c2ccccc12`, the NF-kB reporter turned out to be 0.959 ± 0.16. To `C1CCc2nnnn2CC1` [Prestw-162] belongs 1.27 ± 0.3. Take `O=C(O)COc1cc(Cl)c(Cl)cc1Cl`: the NF-kB reporter was determined as 0.993 ± 0.076.
